Inconclusive results are not listed. Entries that show only a call come without a potency. Unmarked numbers belong to inactive results. The source made the active and inactive calls. Unless noted, the call rests on the fitted dose curve; in most records, active means well fitted curve in the direction sought with a large enough effect in the repeat runs; inconclusive means weak or mixed curves; inactive means no such curve, though single readings can be large; an effect the other way counts as inactive or inconclusive.
What was measured:
[1] = qHTS assay to identify aromatase inhibitors - cell viability counter screen (AID 743084);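 further: cells stimulated with testosterone during compound exposure; nearly all actives have a fitted effect of over 55% in size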; further: potency means the concentration at half of the fitted maximal effect
[2] = biological target: Peroxisome proliferator-activated receptor gamma (Homo sapiens) (UniProt P37231); assay: qHTS assay to identify small molecule agonists of the peroxisome proliferator-activated receptor gamma (PPARg) signaling pathway (AID 743094; active means well fitted activation curve with a large enough effect in the signal ratio in the repeat runs, not every such curve was filed as active; the % refers to the signal ratio; further: potency means the concentration at half of the fitted maximal effect)
Method in brief: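 Beta-lactamase FRET fluorescence was the read-out after a 1 h room-temperature substrate step, following 17 h compound treatment at 37C of HEK293H cells expressing a UAS-driven bla reporter responsive to PPARg.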

[3] = biological target: Peroxisome proliferator-activated receptor gamma (Homo sapiens) (UniProt P37231); assay: qHTS assay to identify small molecule antagonists of the peroxisome proliferator-activated receptor gamma (PPARg) signaling pathway (AID 743191; calls by dose curve; further: nearly all actives have a fitted effect of over 30% in size; further: potency means the concentration at half of the fitted maximal effect)
Method in brief: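 GeneBLAzer PPARg UAS-bla HEK293H cells, 5 h post-plating, exposed to compounds 17 h at 37C. LiveBLAzer B/G FRET substrate added for 1 h at room temperature; beta-lactamase reporter read by fluorescence intensity.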

[4] = qHTS assay to identify small molecule antagonists of the peroxisome proliferator-activated receptor gamma (PPARg) signaling pathway - cell viability counter screen (AID 743194); further: nearly all actives have a fitted effect of over 55% in size; further: potency means the concentration at half of the fitted maximal effect
Method in brief: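 Cytotoxicity counter screen in PPARg-bla HEK293H cells, same wells as reporter assay. Compounds plus 50 nM rosiglitazone (final) for 17 h at 37 C, then viability read by CellTiter-Glo luminescence.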

[5] = qHTS assay for small molecule agonists of the antioxidant response element (ARE) signaling pathway - cell viability counter screen (AID 743203; calls by dose curve; further: nearly all actives have a fitted effect of over 55% in size; further: potency means the concentration at half of the fitted maximal effect)
Method in brief: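 HepG2 cells carrying ARE-driven beta-lactamase; 2,000 cells/well; 5 hrs plating; compound pinned from DMSO; 16 hrs 37C/5% CO2; CellTiter-Glo added; 30 min RT; luminescence.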

[6] = qHTS assay for small molecule activators of the heat shock response signaling pathway - cell viability counter screen (AID 743209); further: nearly all actives have a fitted effect of over 50% in size
Method in brief: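 Luminescence from CellTiter-Glo, added after the beta-lactamase FRET read, gave the viability signal. Cells were HSE-bla HeLa treated with DMSO-dissolved compounds for 5 h at 37 C following overnight plating.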

[7] = qHTS assay for small molecule activators of the heat shock response signaling pathway (AID 743210; active means well fitted activation curve with a large enough effect in the signal ratio in the repeat runs, with a control signal flat, not every such curve was filed as active; the % refers to the signal ratio; further: series mostly up to about 63 µM)
Method in brief: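 HSE-bla HeLa cells (beta-lactamase reporter under heat shock response elements), plated overnight, then exposed to compounds 5 h at 37 C; LiveBLAzer B/G FRET substrate added, 2.5 h at room temperature, fluorescence intensity read.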

[8] = qHTS assay to identify small molecule agonists of the peroxisome proliferator-activated receptor delta (PPARd) signaling pathway - cell viability counter screen (AID 743211); further: nearly all actives have a fitted effect of over 55% in size; further: potency means the concentration at half of the fitted maximal effect
Method in brief: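 Luminescent ATP viability assay (CellTiter-Glo, 30 min RT) in UAS-bla HEK293H cells carrying the PPAR delta reporter construct, 3000 cells/well, after a 17 h compound treatment at 37 C.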

[9] = qHTS assay to identify small molecule antagonists of the peroxisome proliferator-activated receptor delta (PPARd) signaling pathway - cell viability counter screen (AID 743213); further: nearly all actives have a fitted effect of over 50% in size; further: potency means the concentration at half of the fitted maximal effect
Method in brief: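 Cytotoxicity counter screen: CellTiter-Glo luminescence read 30 min after addition, in the same wells as the reporter assay. There, PPARd UAS-bla HEK293H cells (3000/well) were treated 17 h at 37 C with compound and 300 nM L165041.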

[10] = qHTS assay to identify small molecule agonists of the farnesoid-X-receptor (FXR) signaling pathway - cell viability counter screen (AID 743218); further: nearly all actives have a fitted effect of over 45% in size; further: potency means the concentration at half of the fitted maximal effect
Method in brief: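 HEK 293T FXR-bla cells; 5 h pre-incubation, 16 h compound exposure at 37 C; LiveBLAzer substrate 2 h RT, then CellTiter-Glo 30 min RT, luminescence.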

[11] = qHTS assay to identify small molecule antagonists of the farnesoid-X-receptor (FXR) signaling pathway - cell viability counter screen (AID 743221; active means well fitted cell-killing curve with a large enough effect in the repeat runs, not every such curve was filed as active; further: nearly all actives have a fitted effect of over 50% in size)
Method in brief: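 In GeneBLAzer FXR-UAS-bla HEK 293T cells stimulated with 50 uM chenodeoxycholic acid (final), compounds acted for 16 h at 37 C. Viability was assessed afterwards by CellTiter-Glo luminescence.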

[12] = biological target: Vitamin D3 receptor (Homo sapiens) (UniProt P11473); assay: qHTS assay to identify small molecule agonists of the vitamin D receptor (VDR) signaling pathway (AID 743222; calls by dose curve; further: potency means the concentration at half of the fitted maximal effect)
Method in brief: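 VDR-bla cells, 2,000/well; 4 h preincubation 37C; cpd (DMSO) 16 h; LiveBLAzer B/G substrate 2 h RT; fluorescence intensity read.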

[13] = biological target: Aryl hydrocarbon receptor (Homo sapiens) (UniProt P35869); assay: qHTS assay to identify small molecule that activate the aryl hydrocarbon receptor (AhR) signaling pathway (AID 743085);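 further: HG2L7.5c1 human HepG2 liver cells with stably integrated DRE-driven firefly reporter; series mostly up to about 70 µM; nearly all actives have a fitted effect of over 15% in size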
Method in brief: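 24 h compound exposure, 37C, HepG2-derived HG2L7.5c1 cells with DRE-responsive luciferase. Readouts: fluorescence viability, then luminescence at room temperature after 30 min.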

[14] = qHTS assay for small molecule agonists of the antioxidant response element (ARE) signaling pathway (AID 743202; active means well fitted activation curve with a large enough effect in the signal ratio in the repeat runs, not every such curve was filed as active; the % refers to the signal ratio; further: potency means the concentration at half of the fitted maximal effect)
Method in brief: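 ARE-bla HepG2 cells (beta-lactamase reporter under the antioxidant response element), plated 5 hours, then exposed to compounds 16 hours at 37 C. LiveBLAzer B/G FRET substrate added for 2 hours at room temperature; fluorescence intensity read.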

[15] = biological target: Peroxisome proliferator-activated receptor delta (Homo sapiens) (UniProt Q03181); assay: qHTS assay to identify small molecule agonists of the peroxisome proliferator-activated receptor delta (PPARd) signaling pathway (AID 743212; calls by dose curve)
Method in brief: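 GeneBLAzer UAS-bla HEK293H cells carrying a PPARδ construct were exposed to compounds at 37 °C. Beta-lactamase activity was read by FRET fluorescence after 2 h at room temperature with LiveBLAzer B/G substrate.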

[16] = biological target: Peroxisome proliferator-activated receptor delta (Homo sapiens) (UniProt Q03181); assay: qHTS assay to identify small molecule antagonists of the peroxisome proliferator-activated receptor delta (PPARd) signaling pathway (AID 743215; active means well fitted inhibition curve with a large enough effect in the signal ratio in the repeat runs, not every such curve was filed as active; the % refers to the signal ratio;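 further: cells stimulated with agonist L165041 at 300 nM final during compound exposure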; further: potency means the concentration at half of the fitted maximal effect)
Method in brief: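 Read-out is beta-lactamase FRET fluorescence, measured 2 h after substrate addition at room temperature. Beforehand, UAS-bla HEK293H cells carrying the PPARd reporter were exposed to compounds with L165041 at 300 nM final for 17 h at 37 C.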

[17] = biological target: Bile acid receptor (Homo sapiens) (UniProt Q96RI1); assay: qHTS assay to identify small molecule antagonists of the farnesoid-X-receptor (FXR) signaling pathway (AID 743217; active means well fitted inhibition curve with a large enough effect in the signal ratio in the repeat runs, not every such curve was filed as active; the % refers to the signal ratio)
Method in brief: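 HEK 293T FXR-UAS-bla, 5000 cells/well; compound + CDCA 50 uM final; 16 h, 37 °C; B/G FRET substrate 2 h RT; fluorescence.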

[18] = biological target: Bile acid receptor (Homo sapiens) (UniProt Q96RI1); assay: qHTS assay to identify small molecule agonists of the farnesoid-X-receptor (FXR) signaling pathway (AID 743220; active means well fitted activation curve with a large enough effect in the signal ratio in the repeat runs, not every such curve was filed as active; the % refers to the signal ratio; further: potency means the concentration at half of the fitted maximal effect)
Method in brief: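 Beta-lactamase reporter under UAS control in GeneBLAzer FXR HEK 293T cells (5000/well) measured with LiveBLAzer FRET substrate after 2 h at room temperature. Compound exposure lasted 16 h at 37C.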

[19] = biological target: Vitamin D3 receptor (Homo sapiens) (UniProt P11473); assay: qHTS assay to identify small molecule antagonists of the vitamin D receptor (VDR) signaling pathway (AID 743223; active means well fitted inhibition curve with a large enough effect in the signal ratio in the repeat runs, not every such curve was filed as active; the % refers to the signal ratio)
Method in brief: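 Agonist 1alpha,25-dihydroxyvitamin D3 (3 nM in well) was added with each compound to VDR-bla cells preincubated 4 h. Cells stood 16 h at 37C, then FRET substrate 2 h at room temperature; fluorescence intensity recorded.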

[20] = qHTS assay to identify small molecule that activate the aryl hydrocarbon receptor (AhR) signaling pathway - cell viability counter screen (AID 743086);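 further: HepG2 liver cells carrying the AhR DRE luciferase reporter; series mostly up to about 70 µM; nearly all actives have a fitted effect of over 45% in size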
Method in brief: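 HepG2-AhR-luc (HG2L7.5c1) cells, 4000/well, treated 24 h at 37 C with compound; viability measured as CellTiter-Fluor fluorescence after 30 min in the same wells as the luciferase read.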

Chain of Aryl hydrocarbon receptor (Homo sapiens) (P35869 whole entry, looked up): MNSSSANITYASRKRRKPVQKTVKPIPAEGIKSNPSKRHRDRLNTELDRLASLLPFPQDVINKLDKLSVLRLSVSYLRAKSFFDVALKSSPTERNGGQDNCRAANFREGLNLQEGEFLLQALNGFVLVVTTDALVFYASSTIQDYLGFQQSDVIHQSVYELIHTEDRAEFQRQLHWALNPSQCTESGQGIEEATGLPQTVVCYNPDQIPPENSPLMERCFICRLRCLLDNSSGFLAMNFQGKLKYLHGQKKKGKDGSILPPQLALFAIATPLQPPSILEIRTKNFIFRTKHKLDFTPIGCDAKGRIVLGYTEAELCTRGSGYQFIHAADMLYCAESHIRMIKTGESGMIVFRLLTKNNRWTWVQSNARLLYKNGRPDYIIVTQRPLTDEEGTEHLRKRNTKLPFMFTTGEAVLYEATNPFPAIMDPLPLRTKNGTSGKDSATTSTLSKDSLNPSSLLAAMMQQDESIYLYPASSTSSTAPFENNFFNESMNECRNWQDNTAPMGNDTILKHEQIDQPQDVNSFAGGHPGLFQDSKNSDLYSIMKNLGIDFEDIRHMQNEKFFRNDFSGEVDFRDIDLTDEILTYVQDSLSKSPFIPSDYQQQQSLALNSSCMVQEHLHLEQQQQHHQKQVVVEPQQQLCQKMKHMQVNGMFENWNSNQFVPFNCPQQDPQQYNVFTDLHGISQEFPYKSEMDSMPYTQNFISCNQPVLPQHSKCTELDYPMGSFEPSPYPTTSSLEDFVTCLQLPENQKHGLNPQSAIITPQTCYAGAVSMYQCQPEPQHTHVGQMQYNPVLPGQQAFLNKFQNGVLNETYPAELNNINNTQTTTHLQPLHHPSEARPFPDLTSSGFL
Chain of Vitamin D3 receptor (Homo sapiens) (P11473 whole entry, looked up): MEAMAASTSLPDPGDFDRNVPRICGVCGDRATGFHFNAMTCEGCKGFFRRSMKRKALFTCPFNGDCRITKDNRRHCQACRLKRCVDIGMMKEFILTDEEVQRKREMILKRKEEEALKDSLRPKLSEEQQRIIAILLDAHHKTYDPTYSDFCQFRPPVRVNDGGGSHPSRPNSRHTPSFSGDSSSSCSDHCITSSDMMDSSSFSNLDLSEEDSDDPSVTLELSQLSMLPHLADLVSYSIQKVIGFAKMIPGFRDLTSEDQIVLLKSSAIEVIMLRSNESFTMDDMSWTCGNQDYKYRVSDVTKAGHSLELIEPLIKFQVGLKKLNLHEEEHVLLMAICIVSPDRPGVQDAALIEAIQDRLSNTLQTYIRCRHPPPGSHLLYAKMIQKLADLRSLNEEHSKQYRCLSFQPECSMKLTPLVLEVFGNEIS
Chain of Peroxisome proliferator-activated receptor gamma (Homo sapiens) (P37231 whole entry, looked up): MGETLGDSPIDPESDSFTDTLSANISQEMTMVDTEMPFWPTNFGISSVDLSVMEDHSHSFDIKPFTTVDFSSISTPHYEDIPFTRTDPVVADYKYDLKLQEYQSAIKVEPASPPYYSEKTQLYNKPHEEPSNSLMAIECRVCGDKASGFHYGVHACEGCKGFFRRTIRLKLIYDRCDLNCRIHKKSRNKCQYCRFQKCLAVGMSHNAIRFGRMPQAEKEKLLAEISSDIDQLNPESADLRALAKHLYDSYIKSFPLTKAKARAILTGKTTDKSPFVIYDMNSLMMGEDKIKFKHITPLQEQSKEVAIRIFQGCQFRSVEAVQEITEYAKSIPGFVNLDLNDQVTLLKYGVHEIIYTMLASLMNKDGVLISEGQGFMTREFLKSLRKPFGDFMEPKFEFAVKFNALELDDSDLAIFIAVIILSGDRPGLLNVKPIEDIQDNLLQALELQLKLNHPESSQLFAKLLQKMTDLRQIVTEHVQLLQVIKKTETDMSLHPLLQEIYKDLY
Chain of Bile acid receptor (Homo sapiens) (Q96RI1 whole entry, looked up): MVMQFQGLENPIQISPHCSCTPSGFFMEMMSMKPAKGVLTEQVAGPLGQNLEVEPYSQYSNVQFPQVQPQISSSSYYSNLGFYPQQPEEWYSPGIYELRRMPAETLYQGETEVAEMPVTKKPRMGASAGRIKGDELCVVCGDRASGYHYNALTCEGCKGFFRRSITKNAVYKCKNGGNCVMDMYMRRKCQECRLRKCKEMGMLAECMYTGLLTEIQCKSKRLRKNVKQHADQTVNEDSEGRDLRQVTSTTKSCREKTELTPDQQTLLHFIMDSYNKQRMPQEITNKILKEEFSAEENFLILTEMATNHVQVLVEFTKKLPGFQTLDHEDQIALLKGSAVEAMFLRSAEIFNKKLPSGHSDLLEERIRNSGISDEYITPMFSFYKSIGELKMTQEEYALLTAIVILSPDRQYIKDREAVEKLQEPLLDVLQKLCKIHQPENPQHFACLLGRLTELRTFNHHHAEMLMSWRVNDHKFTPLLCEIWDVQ
Chain of Peroxisome proliferator-activated receptor delta (Homo sapiens) (Q03181 whole entry, looked up): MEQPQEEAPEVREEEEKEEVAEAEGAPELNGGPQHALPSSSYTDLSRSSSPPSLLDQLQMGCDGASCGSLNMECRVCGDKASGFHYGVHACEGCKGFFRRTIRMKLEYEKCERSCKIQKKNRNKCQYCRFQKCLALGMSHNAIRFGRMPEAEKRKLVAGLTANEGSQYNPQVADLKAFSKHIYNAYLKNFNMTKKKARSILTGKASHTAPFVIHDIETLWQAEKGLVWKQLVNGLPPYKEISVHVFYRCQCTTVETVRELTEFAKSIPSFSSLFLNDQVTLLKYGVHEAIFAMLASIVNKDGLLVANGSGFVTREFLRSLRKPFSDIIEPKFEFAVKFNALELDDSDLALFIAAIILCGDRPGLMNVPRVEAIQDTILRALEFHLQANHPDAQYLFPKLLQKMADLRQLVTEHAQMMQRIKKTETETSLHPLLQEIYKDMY

Compound | Potency [1] | Potency [2] | Potency [3] | Potency [4] | Potency [5] | Potency [6] | Potency [7] | Potency [8] | Potency [9] | Potency [10] | Potency [11] | Potency [12] | Potency [13] | Potency [14] | Potency [15] | Potency [16] | Potency [17] | Potency [18] | outcome [19] | Potency [20]
CCC(=O)O[C@]1(C(=O)CCl)[C@@H](C)C[C@H]2[C@@H]3CCC4=CC(=O)C=C[C@]4(C)[C@@]3(F)[C@@H](O)C[C@@]21C | inactive | inactive | inactive | inactive | inactive | inactive | inactive | inactive | inactive | inactive | inactive | inactive |  |  |  |  |  |  |  | 
O=[N+]([O-])c1ccc(NCCO)c(OCCO)c1 |  | inactive | inactive |  | inactive | inactive | inactive | inactive | inactive | inactive | inactive | inactive | inactive | inactive | inactive | inactive | inactive | inactive | inactive | 
C=CCOC(=O)CCC1CCCCC1 |  | inactive | inactive | inactive | inactive | inactive |  | inactive | inactive | inactive | inactive | inactive | inactive | inactive | inactive | inactive | inactive | inactive |  | inactive
CCN(CC)CCNc1ccc(CNC=O)c2sc3ccc(OC)cc3c(=O)c12 | 48.6 µM (active) |  | 12.3 µM (active) |  | 48.6 µM (active) | inactive | inactive | 30.9 µM (active) |  | 4.9 µM (active) |  | inactive |  |  | inactive | 15.5 µM (active) |  | 6.92 µM (active) |  | 
O=C(O)c1ccc(-n2nc(-c3ccccc3O)nc2-c2ccccc2O)cc1 |  |  |  |  | inactive | inactive |  |  | inactive |  | inactive | inactive | inactive |  | inactive |  |  |  | inactive | inactive
COc1cc2nc(N(C)CCCNC(=O)C3CCCO3)nc(N)c2cc1OC (centres undefined) | inactive | inactive | inactive | inactive | inactive | inactive | inactive |  | inactive | inactive |  |  |  | 23.7 µM (active) | inactive | inactive |  |  |  | 
COC(=O)C1=C(C)NC(COC(N)=O)=C(C(=O)OC(C)C)C1c1cccc(Cl)c1Cl (centres undefined) |  | 21.3 µM (active) |  |  | inactive | inactive |  | inactive | inactive | inactive | inactive | 29.8 µM (active) | inactive |  |  |  |  |  |  | 
CCCCC1=NC2(CCCC2)C(=O)N1Cc1ccc(-c2ccccc2-c2nn[nH]n2)cc1 |  |  | inactive | inactive | inactive | inactive | inactive |  | inactive | inactive | inactive | inactive | inactive |  | inactive | inactive | inactive | inactive |  | inactive
CC(C)CC(=O)C1C(=O)c2ccccc2C1=O | inactive |  |  |  | inactive | inactive | inactive |  | inactive | inactive | inactive |  |  |  | inactive | inactive |  | inactive |  | 
O=C(Cl)c1cc(C(=O)Cl)cc(C(=O)Cl)c1 |  | inactive | inactive | inactive |  | inactive |  | inactive | inactive | inactive | inactive |  | inactive |  | inactive | inactive | inactive | inactive |  | 
CCCCCCOC(=O)NC(=N)c1ccc(NCc2nc3cc(C(=O)N(CCC(=O)OCC)c4ccccn4)ccc3n2C)cc1 |  |  | 29.8 µM (active) | 13.3 µM (active) | 26.6 µM (active) |  | inactive | 21.1 µM (active) | 23.7 µM (active) | 26.6 µM (active) |  |  |  |  |  |  |  | inactive | inactive | 
CCC(C)O (centres undefined) |  |  |  | inactive | inactive | inactive | inactive | inactive | inactive | inactive |  | inactive |  | inactive |  |  | inactive | inactive |  | 
CN(C)CCN(Cc1ccsc1)c1ccccn1 |  |  |  | inactive | inactive | inactive |  | inactive | inactive | inactive | inactive | inactive |  | inactive |  |  |  |  |  | 
CCCC(=O)Nc1ccc(O)c(C(C)=O)c1 |  |  |  | inactive | inactive | inactive | inactive | inactive |  | inactive |  |  |  |  | inactive | inactive |  |  |  | 
Nc1ccccc1S(=O)(=O)c1ccccc1 |  |  |  | inactive | inactive | inactive | inactive | inactive | inactive | inactive | inactive | inactive |  |  |  |  | inactive | inactive |  | inactive
C[C@@H]1C[C@H]2[C@@H]3CCC4=CC(=O)C=C[C@]4(C)[C@@]3(F)[C@@H](O)C[C@]2(C)[C@@]1(O)C(=O)COC(=O)c1ccncc1 |  |  | inactive | inactive | inactive | inactive | inactive | inactive |  |  |  | inactive |  | inactive | inactive |  |  |  | inactive | 
Cc1ccc(C(C)OC(=O)C2(C)CCC(C(=O)O)C2(C)C)cc1 (centres undefined) |  |  |  | inactive | inactive | inactive | inactive |  |  | inactive | inactive | inactive |  | inactive | inactive |  |  |  |  | 
CCOC(=O)C(=O)CCc1ccccc1 |  |  | inactive |  | inactive | inactive | inactive | inactive | inactive | inactive | inactive |  |  | inactive | inactive | inactive |  |  |  | 
Nc1ccc([N+](=O)[O-])c(C(F)(F)F)c1 |  |  | inactive |  | inactive | inactive | inactive | inactive | inactive | inactive |  |  |  | inactive | inactive |  |  | inactive |  | 
